Values without a mark were called inactive. Activity calls are given as the source filed them. Calls follow the shape of the dose curve; as a rule, active = well fitted curve in the direction sought with a large enough effect in the repeat runs; inconclusive = weak or mixed curves; inactive = flat fitted curve, though single readings scatter.
Assay: qHTS assay to test for compound auto fluorescence at 460 nm (blue) in HepG2 cells (AID 720687)
Conditions: autofluorescence 405/460 nm, 1 h; series mostly up to 91.3 µM
Source text: U.S. Tox21 Program National Center for Advancing Translational Sciences [NCATS] NIH Chemical Genomics Center [NCGC] U.S. Environmental Protection Agency [EPA] National Institutes of Environmental Health Sciences [NIEHS] National Toxicology Program [NTP] U.S. Food and Drug Administration [FDA] Tox21 Assay Overview: Compound auto fluorescence often interferes with screening of the compound library against various biological targets and signaling pathways. Some of these compounds may have fluorophoric properties. Such properties may interfere with the assay outputs resulting in false positives and/or negatives. To decrease such complications and ensure the compound activities are relevant in terms of biological response, the Tox21 10K compound library was screened for auto fluorescence. From the fluorophores used as reporter signals in our screening assays, the auto fluorescence equivalencies of compounds against three fluorophores have been evaluated: Triamterene, Fluorescein and Rose Bengal sodium for blue, green and red fluorescence, respectively. The fluorescence intensities were measured using Excitation/Emission wavelengths at 405/460nm, 485/535nm and 540/590nm for blue, green and red labels, respectively. This assay includes the blue fluorescence data.
Tox21 Assay Protocol Summary: 2,000 HepG2 cells in 5 uL of culture medium (MEM containing 10% FBS) per well were dispensed into black wall/clear bottom 1536-well plates using a Multidrop Combi Dispenser (ThermoFisher Scientific, Waltham, MA). The assay plates were incubated overnight at 37 C to allow cell attachment to the well bottom, followed by the transfer of 23 nL compound or DMSO vehicle by a pintool work station (Kalypsys , San Diego, CA). After the assay plates were incubated for 1 hr at 37 C and 5% CO2, fluorescence intensities in the assay plates were measured by an Envision (PerkinElmer, Shelton, CT) plate reader using three labels for measuring blue, green and red fluorescence at […] 460, 535 and 590 nm respectively.
% is scaled to controls: 0 for no effect and ±100 for the full control effect.

SMILES | outcome | fluorescence, % of fluorescent control
CCCCOCCOC(=O)COc1nc(Cl)c(Cl)cc1Cl | inactive | 
O=S(O)(O)=S |  | -0.0508% [at 3.72 µM]
COc1ccc(-c2cc(=O)c3c(O)cc(O[C@@H]4O[C@H](CO[C@@H]5O[C@@H](C)[C@H](O)[C@@H](O)[C@H]5O)[C@@H](O)[C@H](O)[C@H]4O)cc3o2)cc1O | inactive | 
CC(=O)c1sc(C)nc1C | inactive | 
O=C(O)C(=O)Cc1ccccc1 | inactive | 
C[Si](C)(C)C | inactive | 
CC(C)CC(=O)O | inactive | 
CCCCCCOC(=O)CC | inactive | 
O=Cc1ccc(Cl)c(Cl)c1 | inactive | 
C=CCCCCCCCCCCCC | inactive | 
CCCCCCCCOS(=O)(=O)O | inactive | 
COc1nccnc1NS(=O)(=O)c1ccc(N)cc1 | inactive | 
C=C(C)C1CCC(C)(O)CC1 (stereo not given) | inactive | 
COc1cc(NS(=O)(=O)c2ccc(N)cc2)nc(OC)n1 |  | 0.0701% [at 18.6 µM]
COc1cc(N)ccc1C | inactive | 
COC(=O)c1ccccc1C(=O)c1ccc(OCCN2CCCCC2)cc1 | inactive | 
O=C(CCN1CCN(CCO)CC1)N1c2ccccc2Sc2ccc(C(F)(F)F)cc21 | inactive | 
Nc1ncnc(Nc2ccccc2)n1 | inactive | 
CCCCCCCCCCl | inactive | 
c1ccc2c(c1)ccc1c3ccccc3ccc21 | inactive | 

SMILES | outcome | fluorescence, % of fluorescent control
CN(C)c1ccc(C=O)cc1 | inactive | 
CCOCCOCCOCC | inactive | 
C[C@@H](Oc1ccc(CNC(=O)c2cccnc2Oc2ccc3c(c2)OCO3)c(F)c1)C(=O)O | inactive | 
c1ccc2nccnc2c1 | inactive | 
CCN(C)C(=O)Oc1cccc([C@H](C)N(C)C)c1 | inactive | 
N[C@@H](COP(=O)(O)O)C(=O)O | inactive | 
NCCN1CCOCC1 | inactive | 
Cc1cccc(C)c1OCC(C)N (stereo not given) | inactive | 
CC(C)(C)c1cc(CCC(=O)NN)cc(C(C)(C)C)c1O | inactive | 
O=C(OCC(COC(=O)c1cccnc1)(COC(=O)c1cccnc1)COC(=O)c1cccnc1)c1cccnc1 | inactive | 
CN=C(NC#N)Nc1ccc(C2=NNC(=O)CC2C)cc1 (stereo not given) | inactive | 
C=CC(OCC)OCC | inactive | 
CC/C=C\CC1=C(C)CCC1=O | inactive | 
COc1ccc2c(c1OC)C(=O)O[C@@H]2[C@H]1c2c(cc3c(c2OC)OCO3)CCN1C | inactive | 
CC(C)CCCCOC(=O)c1ccccc1C(=O)OCCCCC(C)C | inactive | 
N[C@@H](CCC(=O)Nc1ccc([N+](=O)[O-])cc1)C(=O)O | inactive | 
CCCCCCOc1ccccc1C(N)=O | inactive | 
O=C(O)c1cc(Cl)cc([N+](=O)[O-])c1Cl | inactive | 
CC(C(=O)O)c1ccc2c(c1)CC(=O)c1ccccc1S2 (stereo not given) | inactive | 
CCCCOC(=O)c1ccccc1 | inactive | 

From PubChem BioAssay (Tox21)
